# Source: PubChem BioAssay (NCI)
# The panel holds about 83,000 compounds, 20% with a hit somewhere; the sample as a whole holds those more often.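 Testing used 96-well plates and a 48-hour single-concentration exposure. Example: -40 means 40% of the starting cells died.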 Activity calls are given as the source filed them. Rule for the calls: active = growth percent below 10; inactive = the rest.
# Tested on: OVCAR-3 ovarian
# Assay: NCI-60 one-dose screen, 48 h (100 = growth as untreated, 0 = no growth, -100 = all killed)
# Conditions: 10 µM unless noted
row,Structure (SMILES),growth
1,O=C1/C(=C/c2ccc(F)cc2)CN(C(=O)CCN2CCC(=NO)CC2)C/C1=C\c1ccc(F)cc1,-60% (active)
2,CC/C=C\C[C@H](O)C/C=C1/C(=O)C=C[C@@H]1C/C=C\CCCC(N)=O,3.26% (active)
3,CC/C=C\C[C@H](F)C/C=C1/C(=O)C=C[C@@H]1C/C=C\CCCC(=O)OC,-13.2% (active)
4,Nc1nc2c(c3ncccc13)C(c1ccc(Cl)c(Cl)c1)Cc1ncccc1-2 (centres undefined),-8.92% (active)
5,Cn1c(=O)c2c(ncn2CC[N+](C)(C)C)n(C)c1=O,105% (inactive)
6,O=C(O)c1cccc2c1-c1ccccc1C2=O,102% (inactive)
7,CCOC(=O)C(C#N)C1CCCCC1 (centres undefined),96.9% (inactive)
8,CCCCNP1(NCCCC)=NP(NCCCC)(NCCCC)=NP(NCCCC)(NCCCC)=NP(NCCCC)(NCCCC)=N1,-48.7% (active)
9,CC(=O)C1=C(O)C=C2Oc3c(C(=O)/C=C/c4cc(C(F)(F)F)cc(C(F)(F)F)c4)c(O)c(C)c(O)c3[C@]2(C)C1=O,-50.5% (active)
10,COc1ccc(OCC(=O)Nc2ccc(-c3nc4ccccc4s3)cc2C)cc1,102% (inactive)
11,CCCCCCCCCC(=O)Oc1ccc(/C(=C(/C)c2ccccc2)c2ccc(OCCN3CCCC3)cc2)cc1,42.9% (inactive)
12,COc1cccc(-c2nc3sccn3c2-c2ccnc(NCCCNS(=O)(=O)c3ccc(Cl)cc3)c2)c1,51.3% (inactive)
13,CC/C=C\C[C@H](O)C/C=C1/C(=O)C=C[C@@H]1C/C=C\CCCC(=O)NC,4.67% (active)
14,COc1cccc(/C=C\C(=O)c2ccccc2)c1,-4.31% (active)
